Test results as given in PubChem BioAssay (NCATS).
Inconclusive results are not listed. Unmarked numbers belong to inactive results. Calls come from the whole dose curve; as a rule, active = well fitted inhibition curve with a large enough effect; inconclusive = small, poorly fitted or top-dose-only effect; inactive = flat fitted curve, though single readings scatter.

The molecules below were run against Calcium and integrin-binding protein 1 (Homo sapiens) (UniProt Q99828) (assay: Primary qHTS for Identification of Calcium Integrin Binding Protein 1 (CIB1) Competitor (AID 1508620;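 note: GST tagged CIB1 binding a fluorescein labelled alphaIIb integrin peptide tracer; top concentration of the series differs between compounds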)). Settings: CIB1-GST / FITC-alphaIIb peptide fluorescence polarization; series mostly up to 114 µM; activity change, negative = inhibition: at the top concentration.
Calcium and integrin-binding protein 1 (Homo sapiens), sequence (Q99828 whole entry, looked up): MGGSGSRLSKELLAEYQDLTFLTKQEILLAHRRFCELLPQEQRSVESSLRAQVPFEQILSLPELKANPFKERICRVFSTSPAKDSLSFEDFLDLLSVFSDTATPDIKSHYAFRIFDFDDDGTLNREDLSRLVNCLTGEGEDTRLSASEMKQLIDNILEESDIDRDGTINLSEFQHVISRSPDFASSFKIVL
Procedure, shortened: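 CIB1-GST (1 uM final) and compound incubated 15 min at room temperature before adding FITC-alphaIIb peptide tracer (100 nM final). Competition for binding read by fluorescence polarization (ex 480, em 540) after another 15 min at room temperature.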
% is set by controls: 0 for no effect and ±100 for the full control effect.

Row | Compound | activity change, negative = inhibition
1 | C[C@@H]1O[C@@H](OC[C@H]2O[C@@H](Oc3c(-c4ccc(O)c(O)c4)oc4cc(O)cc(O)c4c3=O)[C@H](O)[C@@H](O)[C@@H]2O)[C@H](O)[C@H](O)[C@H]1O | -8.86%
2 | Cc1onc(-c2ccccc2)c1-c1ccc(S(N)(=O)=O)cc1 | 3.54%
3 | CCCCCOC(=O)Nc1nc(=O)n([C@@H]2O[C@H](C)[C@@H](O)[C@H]2O)cc1F | 1.54%
4 | OCC(O)CS (centres undefined) | 1.7%
5 | Cc1c(I)c(=O)n(-c2ccccc2)n1C | -5.13%
6 | NC(N)=NCCN1CCCCCCC1 | -2.06% [at 1.07 µM]
7 | CC(C)NC[C@@H](O)COc1ccc(CC(N)=O)cc1 | 2.3%
8 | O=C(O)COC(=O)Cc1ccccc1Nc1c(Cl)cccc1Cl | -2.74%
9 | CN(C(=O)c1c(O)c2ccccc2n(C)c1=O)c1ccccc1 | 2.35%
10 | C/C=C1\[C@H]2C=C(C)C[C@]1(N)c1ccc(=O)[nH]c1C2 | -1.42%
11 | NC(=O)CC[C@@H](N)C(=O)O | -1.86%
12 | CC1(C)S[C@@H]2[C@H](N=CN3CCCCCC3)C(=O)N2[C@H]1C(=O)O | -0.327%
13 | O=C(O)/C=C/c1ccc(Cn2ccnc2)cc1 | 2.3%
14 | C[C@]1(Cn2ccnn2)[C@H](C(=O)O)N2C(=O)C[C@H]2S1(=O)=O | -0.654%
15 | Cc1cc(=O)[nH]c(=S)[nH]1 | -1.33%
16 | CC(CN(C)C)C(C)(O)Cc1ccc(Cl)cc1 (centres undefined) | -1.55%
17 | O=C(O)C(S)C(S)C(=O)O (centres undefined) | -4.35%
18 | CC(=O)N[C@H]1[C@H]([C@H](O)[C@H](O)CO)OC(C(=O)O)=C[C@@H]1N=C(N)N | -1.63%
19 | O=C(O)Cc1cn(-c2ccccc2)nc1-c1ccc(Cl)cc1 | -7.61%
